Experimental data: PubChem BioAssay AID588511 (Johns Hopkins Ion Channel Center, 2011)
The whole screen tested about 310,000 compounds, of which about 3,600 (1.2%) were called active.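 How the source made its calls: active means ratio plate-corrected score three or more library SD toward inhibition, starting fluorescence score within five deviations; inactive means the rest.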 Only a selection was taken, and actives are over-represented in it overall.

Each molecule was assayed against Anoctamin-1 (Mus musculus) (UniProt Q8BHY3) (assay: TMEM16A chloride channel inhibitors, primary screen, cell-based, HTS (AID 588511;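 on normalized B-score (activity score, 25-100; higher = stronger inhibition): score derived from kinetic fluorescence span divided by baseline fluorescence per well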)). Conditions: HEK293 TMEM16A/YFP iodide influx fluorescence, ionomycin; at 10 µM.
Anoctamin-1 (Mus musculus), sequence (Q8BHY3 whole entry, looked up): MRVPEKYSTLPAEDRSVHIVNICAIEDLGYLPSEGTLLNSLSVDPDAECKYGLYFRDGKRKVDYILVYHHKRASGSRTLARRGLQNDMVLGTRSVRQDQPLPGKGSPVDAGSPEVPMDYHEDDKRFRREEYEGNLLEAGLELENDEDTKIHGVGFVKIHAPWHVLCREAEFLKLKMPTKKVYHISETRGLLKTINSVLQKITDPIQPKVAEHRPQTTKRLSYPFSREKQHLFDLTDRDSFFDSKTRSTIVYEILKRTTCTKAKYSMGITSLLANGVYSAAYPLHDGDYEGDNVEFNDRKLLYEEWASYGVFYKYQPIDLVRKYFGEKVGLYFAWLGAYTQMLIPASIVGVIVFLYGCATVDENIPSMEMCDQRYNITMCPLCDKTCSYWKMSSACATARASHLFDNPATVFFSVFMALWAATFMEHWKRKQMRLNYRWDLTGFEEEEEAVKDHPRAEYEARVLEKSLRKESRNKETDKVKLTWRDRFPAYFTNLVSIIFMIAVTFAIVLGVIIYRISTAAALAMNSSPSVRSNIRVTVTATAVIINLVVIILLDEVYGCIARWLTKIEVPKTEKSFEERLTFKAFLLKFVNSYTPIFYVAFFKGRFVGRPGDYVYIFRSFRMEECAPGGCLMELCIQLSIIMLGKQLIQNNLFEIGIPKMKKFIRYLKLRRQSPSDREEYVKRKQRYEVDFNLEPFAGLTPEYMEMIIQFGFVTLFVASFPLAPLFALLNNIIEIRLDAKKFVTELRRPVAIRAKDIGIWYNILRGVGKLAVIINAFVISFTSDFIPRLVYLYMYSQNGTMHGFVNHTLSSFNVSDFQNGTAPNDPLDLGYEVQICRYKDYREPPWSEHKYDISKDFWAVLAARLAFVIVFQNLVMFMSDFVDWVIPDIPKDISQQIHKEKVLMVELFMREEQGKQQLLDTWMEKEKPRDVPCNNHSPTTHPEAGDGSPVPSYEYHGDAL

| SMILES | normalized B-score (activity score, 25-100; higher = stronger inhibition) |
| --- | --- |
| O=C(Nc1cccc(S(=O)(=O)N2CCCCC2)c1)c1ccc2c(c1)OCO2 | inactive |
| O=C(Nc1cccc(-c2cscn2)c1)C1CCN(Cc2ccsc2)CC1 | inactive |
| COC(c1ccccc1)(c1ccccc1)C(Oc1nc(C)cc(C)n1)C(=O)O (centres undefined) | inactive |
| COc1ccc([C@H]2[C@H](C(C)=O)N3N=Cc4ccccc4C3C23C(=O)OC(C)(C)OC3=O)cc1 (some centres undefined) | inactive |
| CCOC(=O)C1CCN(c2ncnc3c2oc2ccc(Br)cc23)CC1 | 100 (active) |
| Fc1ccc(CSc2nnc(-c3cc4c(s3)-c3ccccc3CC4)o2)cc1 | 100 (active) |
| COc1ccccc1CNC(=O)CNC(=O)c1cn(-c2ccccc2OC)c(=O)c2ccccc12 | inactive |
| CCCCCCCCCCOC(=O)Cn1c(COc2ccc(C)cc2)[n+](C)c2ccccc21 | 25 (active) |
| Cc1c(C(=O)OCC(=O)N2CCCC2=O)oc2ccccc12 | inactive |
| O=C(Nc1ccccc1)Nc1nnc(COc2ccccc2F)s1 | inactive |
| O=C(NCc1cccnc1)c1ccccc1NC(=O)c1c(F)cccc1F | inactive |
| C=CCn1c(SCC(=O)NCc2ccccc2)nnc1-c1cc(Br)ccc1O | inactive |
| CCCCOC(=O)CCCc1ccc([N+](=O)[O-])cc1[N+](=O)[O-] | inactive |
| Cc1cc2c(cc1C)N(Cc1ccccc1)C1=NCCCN12 | inactive |
| O=S(=O)(NC1CC2CCC1C2)c1ccc(Cl)cc1 (centres undefined) | inactive |
| CO[C@@H]1[C@@H](OC(N)=O)[C@@H](O)C(Oc2ccc3c(O)c(NC(=O)c4ccc(O)c(CC=C(C)C)c4)c(=O)oc3c2C)OC1(C)C (some centres undefined) | inactive |
| COc1cc(CNCc2ccc(OC)c3ccccc23)cc(OC)c1OC | inactive |
| CC(C)Nc1nc(N(c2ccccc2)c2ccccc2)nc(-n2ccnc2)n1 | inactive |
| CCN(Cc1ccccc1)C(=O)CN1C(=S)NC(C)(C)CC1C (centres undefined) | inactive |
| CCOC(=O)c1cc(=O)c2ccc(OCc3ccccc3)cc2o1 | inactive |
| CCOc1ccc(NC(=O)c2ccccc2NS(C)(=O)=O)cc1 | inactive |
| O=S(=O)(NCc1ccc(Cl)cc1Cl)c1cccs1 | inactive |
| COc1ccccc1NC(=O)CCCc1c[nH]c2ccccc12 | inactive |
| Cc1snc(SCc2c(F)cccc2Cl)c1C#N | inactive |
| CCCCNC(=O)CSc1nc2n[nH]c(C)c2c(=N)n1-c1cccc(Cl)c1C | 25 (active) |
| COc1ccc(-c2nc(SCC(=O)N3CCCC3)n[nH]2)cc1 | inactive |
| O=C(CSc1nc(-c2ccccc2)cs1)Nc1cccc([N+](=O)[O-])c1 | 100 (active) |

| SMILES | normalized B-score (activity score, 25-100; higher = stronger inhibition) |
| --- | --- |
| Cc1ccccc1-n1nnnc1SCCCC(=O)c1ccc(F)cc1 | 100 (active) |
| Cc1ccc(S(=O)(=O)N[C@@H](Cc2ccccc2)C(=O)N2CCC(C(=O)N[C@H](C(=O)O)C(C)O)CC2)cc1 (some centres undefined) | inactive |
| COc1ccc(-c2csc(NC(=O)COC(=O)c3ccc(Br)o3)n2)cc1 | inactive |
| Cc1cc(C)cc(N(CC(=O)NC2CCCC2)C(=O)CCC(=O)Nc2cc(C)on2)c1 | inactive |
| COc1ccc(OC)c2sc(NC(=O)C3COc4ccccc4O3)nc12 (centres undefined) | inactive |
| COc1cc(CC(=O)Nc2nc(-c3ccc(F)c(F)c3)cs2)cc(OC)c1OC | 25 (active) |
| CCCNC(=O)c1onc(CSc2ccc(F)cc2)c1C(=O)NC(C)C | inactive |
| CC(Sc1nnc(Cc2ccc([N+](=O)[O-])cc2)o1)C(N)=O (centres undefined) | inactive |
| CC1CCN(S(=O)(=O)c2ccc3ncn(CC(=O)N(C)C4CCCCC4)c(=O)c3c2)CC1 | inactive |
| CCCOc1ccc(-c2nc(N)n[nH]2)cc1 | inactive |
| Cc1onc(-c2ccccc2)c1C(=O)NNC(=S)NC(=O)c1ccc(F)cc1 | inactive |
| CC(=O)Nc1ccc(Sc2ccccc2C(=O)N2CCCC2)cn1 | inactive |
| CCOC(=O)NC(=O)/C(C#N)=C\c1ccccc1 | inactive |
| O=C(CSCc1ccc(Cl)cc1)N1CCCCC1 | inactive |
| O=c1[nH]c(SCc2cccc(F)c2)nc2ccccc12 | inactive |
| Cc1csc(=Nc2ccccc2)n1CCO | inactive |
| CNC(=O)c1[nH]cnc1C(=O)N[C@@H](CC(C)C)C(=O)OCc1ccccc1 | 25 (active) |
| O=C(NCCc1ccc(Cl)cc1)c1cccc(N2CCCC2=O)c1 | inactive |
| Cc1nc(CNS(=O)(=O)c2ccc(Oc3ccccc3)cc2)cs1 | 100 (active) |
| CC(=O)Oc1ccccc1C(=O)Nc1ncc([N+](=O)[O-])s1 | 100 (active) |
| CCOC(=O)c1cc2cc(-c3c(C(=O)OCC)oc4cc(O)cc(O)c4c3=O)ccc2o1 | 100 (active) |
| CN(C)CCCN1C(=O)CSC1c1ccc([N+](=O)[O-])cc1 (centres undefined) | inactive |
| CCSc1nsc(NC(=O)Nc2ccccc2OC)n1 | inactive |
| O=C(N[C@@H](Cc1ccccc1)C(=O)OCc1ccccc1)c1nc[nH]c1C(=O)N[C@@H](Cc1ccccc1)C(=O)OCc1ccccc1 | inactive |
| O=C(/C=C/c1ccc(F)cc1)Nc1cccc(S(=O)(=O)Nc2cccc(C(F)(F)F)c2)c1 | inactive |
| COc1ccc(-n2c(C)cc(C(=O)CSc3nnc(-c4cccs4)o3)c2C)cc1 | 100 (active) |
| Cc1noc(C)c1COC(=O)COc1ccc(-c2ccccc2)cc1 | inactive |
